Measured values from publication PMC7862700, “An all-to-all approach to the identification of sequence-specific readers for epigenetic DNA modifications on cytosine”.

Experiments:
Experiment in all cases: DAPPL (digital affinity profiling via proximity ligation, sequencing); 10 mM Tris-HCl pH 7.5, 50 mM NaCl, 1 mM DTT, 4% glycerol, room temperature, 30 min; GST-TFs on glutathione beads, 16-mer random dsDNA library, 0.1% formaldehyde crosslink after washing; high values mean tight binding
Settings in all cases: protein: recombinant; tags: N-terminal GST; dsDNA, one strand shown
FLI1 = biological target: T1, FLI1 (Homo sapiens, UniProt Q01543 1-452)
T1 sequence: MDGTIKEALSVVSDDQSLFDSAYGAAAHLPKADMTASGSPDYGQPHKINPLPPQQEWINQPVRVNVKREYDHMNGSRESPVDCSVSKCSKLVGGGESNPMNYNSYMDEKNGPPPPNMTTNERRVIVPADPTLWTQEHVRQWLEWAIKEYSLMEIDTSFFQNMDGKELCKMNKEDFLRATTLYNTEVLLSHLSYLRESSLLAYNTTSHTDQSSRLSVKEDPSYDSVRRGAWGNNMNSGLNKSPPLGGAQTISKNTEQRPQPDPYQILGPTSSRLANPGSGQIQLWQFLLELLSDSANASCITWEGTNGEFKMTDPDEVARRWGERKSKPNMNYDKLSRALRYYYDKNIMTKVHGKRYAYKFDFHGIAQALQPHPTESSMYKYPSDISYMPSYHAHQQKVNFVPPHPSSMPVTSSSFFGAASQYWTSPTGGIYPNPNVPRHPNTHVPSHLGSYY
How it was run: (§1)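 Human transcription factors were made in yeast as GST fusions, captured on glutathione beads and barcoded with DNA. With a tag-only sample included, the pool was incubated with 200 nmole of a random double-stranded 16-mer DNA library in Tris/NaCl/DTT/glycerol buffer at room temperature for 30 min, then crosslinked with 0.1% formaldehyde after washing, ligated by proximity, amplified and sequenced. For binding signal, each hexamer's read frequency for a factor is divided by its frequency for the tag-only sample.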

ELK1 = biological target: T2, ELK1 (Homo sapiens, UniProt P19419 1-428)
T2 sequence: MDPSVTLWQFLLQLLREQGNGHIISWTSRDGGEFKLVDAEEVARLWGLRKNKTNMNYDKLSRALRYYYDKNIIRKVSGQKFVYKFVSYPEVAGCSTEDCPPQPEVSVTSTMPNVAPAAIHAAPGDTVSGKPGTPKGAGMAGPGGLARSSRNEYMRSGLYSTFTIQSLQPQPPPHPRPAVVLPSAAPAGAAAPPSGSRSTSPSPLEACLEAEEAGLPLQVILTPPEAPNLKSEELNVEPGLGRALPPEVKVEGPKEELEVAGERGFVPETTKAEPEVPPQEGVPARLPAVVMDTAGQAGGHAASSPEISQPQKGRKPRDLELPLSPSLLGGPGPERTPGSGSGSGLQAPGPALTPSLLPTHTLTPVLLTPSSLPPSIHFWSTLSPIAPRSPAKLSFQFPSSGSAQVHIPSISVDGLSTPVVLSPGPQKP
How it was run: as §1

GABPA = biological target: T3, GABPA (Homo sapiens, UniProt Q06546 1-454)
T3 sequence: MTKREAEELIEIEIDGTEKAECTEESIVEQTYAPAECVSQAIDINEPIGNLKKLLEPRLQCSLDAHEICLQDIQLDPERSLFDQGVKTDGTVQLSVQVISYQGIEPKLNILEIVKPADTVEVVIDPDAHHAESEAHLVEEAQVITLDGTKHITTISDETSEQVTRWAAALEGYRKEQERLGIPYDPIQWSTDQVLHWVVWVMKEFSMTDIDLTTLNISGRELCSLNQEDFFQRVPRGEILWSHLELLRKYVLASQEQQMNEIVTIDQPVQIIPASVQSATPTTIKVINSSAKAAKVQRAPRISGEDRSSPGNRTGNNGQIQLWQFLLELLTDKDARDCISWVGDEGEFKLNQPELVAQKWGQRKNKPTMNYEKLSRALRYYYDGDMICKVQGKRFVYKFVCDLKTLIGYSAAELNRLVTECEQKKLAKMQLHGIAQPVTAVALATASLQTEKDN
How it was run: as §1

ERG = biological target: T4, ERG (Homo sapiens, UniProt P11308 1-479)
T4 sequence: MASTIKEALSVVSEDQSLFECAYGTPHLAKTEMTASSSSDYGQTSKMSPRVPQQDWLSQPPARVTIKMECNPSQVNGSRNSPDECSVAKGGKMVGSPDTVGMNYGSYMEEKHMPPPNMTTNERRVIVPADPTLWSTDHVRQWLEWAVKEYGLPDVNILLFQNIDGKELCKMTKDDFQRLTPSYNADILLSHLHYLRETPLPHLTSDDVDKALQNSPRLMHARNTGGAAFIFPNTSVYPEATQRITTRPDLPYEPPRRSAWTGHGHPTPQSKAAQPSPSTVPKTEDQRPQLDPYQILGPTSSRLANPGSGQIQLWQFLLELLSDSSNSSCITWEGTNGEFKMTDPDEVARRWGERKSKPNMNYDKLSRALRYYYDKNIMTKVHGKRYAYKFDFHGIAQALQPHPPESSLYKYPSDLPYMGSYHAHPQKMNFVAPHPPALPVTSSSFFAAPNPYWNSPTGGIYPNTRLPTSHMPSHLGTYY
How it was run: as §1

ELF1 = ELF1 (Homo sapiens, UniProt P32519 1-619)
Sequence of ELF1 (P32519 whole entry): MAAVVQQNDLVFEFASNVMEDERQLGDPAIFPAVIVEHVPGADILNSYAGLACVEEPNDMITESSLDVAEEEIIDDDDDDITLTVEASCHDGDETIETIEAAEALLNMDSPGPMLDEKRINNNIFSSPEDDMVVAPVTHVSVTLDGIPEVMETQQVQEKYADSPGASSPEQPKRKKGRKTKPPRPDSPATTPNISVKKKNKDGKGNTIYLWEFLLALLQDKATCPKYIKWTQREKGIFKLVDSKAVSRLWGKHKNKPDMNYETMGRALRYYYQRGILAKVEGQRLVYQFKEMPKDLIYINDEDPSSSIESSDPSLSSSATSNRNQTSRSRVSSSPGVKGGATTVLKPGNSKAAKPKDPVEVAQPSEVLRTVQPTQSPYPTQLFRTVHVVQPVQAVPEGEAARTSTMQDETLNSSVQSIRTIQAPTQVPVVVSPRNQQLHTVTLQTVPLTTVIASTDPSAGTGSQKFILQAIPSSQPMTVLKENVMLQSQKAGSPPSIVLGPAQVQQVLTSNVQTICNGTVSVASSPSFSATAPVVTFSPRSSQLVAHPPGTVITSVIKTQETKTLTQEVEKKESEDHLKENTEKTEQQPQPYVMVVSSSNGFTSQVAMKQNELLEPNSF
How it was run: as §1

EHF = biological target: T5, EHF (Homo sapiens, UniProt Q9NZC4 1-300)
T5 sequence: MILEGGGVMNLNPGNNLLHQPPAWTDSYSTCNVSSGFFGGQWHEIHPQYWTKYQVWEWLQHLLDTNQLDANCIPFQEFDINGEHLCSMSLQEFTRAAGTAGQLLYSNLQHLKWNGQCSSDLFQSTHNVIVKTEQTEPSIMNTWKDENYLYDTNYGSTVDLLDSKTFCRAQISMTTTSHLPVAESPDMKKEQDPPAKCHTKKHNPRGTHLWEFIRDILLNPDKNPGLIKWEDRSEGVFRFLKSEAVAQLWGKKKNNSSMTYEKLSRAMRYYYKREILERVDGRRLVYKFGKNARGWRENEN
How it was run: as §1

SPI1 = SPI1 (Homo sapiens, UniProt P17947 1-270)
How it was run: as §1

SPIB = SPIB (Homo sapiens, UniProt Q01892 1-262)
Sequence of SPIB (Q01892 whole entry): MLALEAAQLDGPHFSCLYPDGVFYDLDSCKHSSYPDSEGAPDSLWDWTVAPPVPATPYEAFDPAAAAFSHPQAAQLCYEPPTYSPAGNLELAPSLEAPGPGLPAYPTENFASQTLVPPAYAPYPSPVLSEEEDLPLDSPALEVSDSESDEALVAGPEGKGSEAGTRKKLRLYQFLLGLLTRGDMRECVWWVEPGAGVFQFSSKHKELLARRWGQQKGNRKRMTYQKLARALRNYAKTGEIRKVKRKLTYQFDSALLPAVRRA
How it was run: as §1

ELK3 = biological target: T6, ELK3 (Homo sapiens, UniProt P41970 1-407)
T6 sequence: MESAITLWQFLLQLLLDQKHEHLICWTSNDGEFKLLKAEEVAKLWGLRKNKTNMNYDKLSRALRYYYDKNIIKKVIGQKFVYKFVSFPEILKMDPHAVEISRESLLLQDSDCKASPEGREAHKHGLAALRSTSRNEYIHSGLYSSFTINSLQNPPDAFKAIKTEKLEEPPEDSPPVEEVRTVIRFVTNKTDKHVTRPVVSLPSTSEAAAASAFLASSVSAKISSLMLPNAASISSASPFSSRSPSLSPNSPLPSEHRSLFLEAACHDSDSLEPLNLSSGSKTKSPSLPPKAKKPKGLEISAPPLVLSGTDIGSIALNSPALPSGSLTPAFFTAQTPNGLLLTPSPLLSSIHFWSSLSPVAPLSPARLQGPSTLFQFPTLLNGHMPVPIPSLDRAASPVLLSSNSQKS
How it was run: as §1

Row | Sequence | binding signal (FLI1) | binding signal (ELK1) | binding signal (GABPA) | binding signal (ERG) | binding signal (ELF1) | binding signal (EHF) | binding signal (SPI1) | binding signal (SPIB) | binding signal (ELK3)
1 | CCTCGG | 1.2 fold enrichment (6-mer frequency, TF over GST control) | 1.17 fold enrichment (6-mer frequency, TF over GST control) | 1.2 fold enrichment (6-mer frequency, TF over GST control) | 1.2 fold enrichment (6-mer frequency, TF over GST control) | 1.24 fold enrichment (6-mer frequency, TF over GST control) | 1.33 fold enrichment (6-mer frequency, TF over GST control) | 1.14 fold enrichment (6-mer frequency, TF over GST control) | 1.15 fold enrichment (6-mer frequency, TF over GST control) | 1.05 fold enrichment (6-mer frequency, TF over GST control)
2 | GCTCGA | 1.22 fold enrichment (6-mer frequency, TF over GST control) | 1.12 fold enrichment (6-mer frequency, TF over GST control) | 1.15 fold enrichment (6-mer frequency, TF over GST control) | 1.2 fold enrichment (6-mer frequency, TF over GST control) | 1.21 fold enrichment (6-mer frequency, TF over GST control) | 1.19 fold enrichment (6-mer frequency, TF over GST control) | 1.22 fold enrichment (6-mer frequency, TF over GST control) | 1.24 fold enrichment (6-mer frequency, TF over GST control) | 1.13 fold enrichment (6-mer frequency, TF over GST control)
3 | AGTAAT | 1.02 fold enrichment (6-mer frequency, TF over GST control) | 1.1 fold enrichment (6-mer frequency, TF over GST control) | 1.16 fold enrichment (6-mer frequency, TF over GST control) | 1.09 fold enrichment (6-mer frequency, TF over GST control) | 1.12 fold enrichment (6-mer frequency, TF over GST control) | 1.19 fold enrichment (6-mer frequency, TF over GST control) | 1.17 fold enrichment (6-mer frequency, TF over GST control) | 1.1 fold enrichment (6-mer frequency, TF over GST control) | 1.12 fold enrichment (6-mer frequency, TF over GST control)
4 | CCGGTT | 1.88 fold enrichment (6-mer frequency, TF over GST control) | 2.1 fold enrichment (6-mer frequency, TF over GST control) | 1.89 fold enrichment (6-mer frequency, TF over GST control) | 2.2 fold enrichment (6-mer frequency, TF over GST control) | 1.96 fold enrichment (6-mer frequency, TF over GST control) | 1.97 fold enrichment (6-mer frequency, TF over GST control) | 2.11 fold enrichment (6-mer frequency, TF over GST control) | 1.97 fold enrichment (6-mer frequency, TF over GST control) | 2.26 fold enrichment (6-mer frequency, TF over GST control)
